From PubChem BioAssay AID588676 (Johns Hopkins Ion Channel Center, 2011)
In all, about 310,000 compounds went through this assay and about 3,900 (1.3%) were called active. The sample holds actives, similar compounds and a random draw of the others, so the mix is not that of the screen.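 The calls were made as follows: active = calcium-response B-score plate-corrected more than 3 library SD below zero, starting fluorescence within 5 deviations, no agonist response on first addition; inactive = the rest.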

Each compound was assayed against Mas-related G-protein coupled receptor member X1 (Homo sapiens) (UniProt Q96LB2) (assay: blockade of BAM8-22-evoked MrgX1 calcium response – HEK293 cells, Fluo-4 calcium flux, primary screen (AID 588676;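 as to B-score: peak minus trough fluorescence over baseline after final BAM8-22 challenge near maximal dose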)). Settings: Fluo-4, BAM8-22 antagonism, at 10 µM; active compounds read low.
Sequence of Mas-related G-protein coupled receptor member X1 (Homo sapiens) (Q96LB2 whole entry, looked up): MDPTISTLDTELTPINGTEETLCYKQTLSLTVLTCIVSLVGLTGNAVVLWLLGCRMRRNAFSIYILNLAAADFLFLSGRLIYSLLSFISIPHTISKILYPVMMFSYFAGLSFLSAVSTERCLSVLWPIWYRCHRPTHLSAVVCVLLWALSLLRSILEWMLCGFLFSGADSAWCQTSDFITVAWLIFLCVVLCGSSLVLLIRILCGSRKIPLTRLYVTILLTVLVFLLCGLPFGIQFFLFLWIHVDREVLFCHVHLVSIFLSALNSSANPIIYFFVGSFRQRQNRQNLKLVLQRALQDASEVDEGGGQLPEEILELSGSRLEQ

Row | Structure (SMILES) | B-score
1 | Cc1nc(N2CCN(c3ccccn3)CC2)c2c(C)c(C(=O)Nc3ccc(F)cc3)sc2n1 | inactive
2 | O=C(Cc1ccccc1)Nc1cccc(C(=O)N/N=C/c2ccco2)c1 | -18.1 (active)
3 | O=C(CN1CCN(c2ccc(Cl)cc2)CC1)N1CCCC1 | -6.44 (active)
4 | CCCCCCCCCCOC(=O)Cn1c(COc2cccc(OC)c2)[n+](C)c2ccccc21 | -13.2 (active)
5 | C=CCn1cnc2scc(-c3ccccc3)c2c1=O | inactive
6 | CCCCCCCCCCOC(=O)Cn1c(COc2ccc(C)cc2)[n+](C)c2ccccc21 | -10.1 (active)
7 | Cc1cc(C)nc(N2CCC(C(=O)Nc3ccc4c(c3)OCCO4)CC2)n1 | inactive
8 | Cc1ccc(CCC(=O)Nc2ncc(Cc3cc(Cl)ccc3Cl)s2)o1 | inactive
9 | Cc1ccc(N2C(=O)CC(NCc3ccc4c(c3)OCO4)C2=O)cc1Cl (configuration not stated) | inactive
10 | COc1ccc(CC(=O)c2ccc(O)cc2O)cc1OC | inactive
11 | COc1cccc(-n2c(Cc3cc(=O)[nH]c(=O)[nH]3)nnc2SCC(=O)Nc2ccccc2)c1 | inactive
12 | Cc1ccc(CNC(=O)CCNS(=O)(=O)c2ccc(Br)s2)cc1 | inactive
13 | C=CC[n+]1c(-c2ccc(C)cc2)csc1NNC(=O)Nc1ccccc1 | inactive
14 | O=[N+]([O-])c1ccc(NC(=S)N2CCN(c3ccccn3)CC2)cc1 | inactive
15 | O=C(C1=C[C@H](C2CC2)C[C@H](OCc2ccc(CO)cc2)O1)N1CCN(Cc2ccccc2)CC1 | inactive
16 | COCCNC(=O)Nc1ccc2nc(-c3ccco3)c(-c3ccco3)nc2c1 | -6.82 (active)
17 | Cc1ccccc1OCC(=O)Nc1nnc(S(=O)(=O)N2CCCC2)s1 | inactive
18 | Cc1cc(N2CCN(S(=O)(=O)c3ccc(C)c(C)c3)CC2)c2ccccc2n1 | inactive
19 | COc1ccccc1OCC(=O)Nc1ccccc1C(=O)NC1CC1 | inactive
20 | Cc1ccc(S(=O)(=O)n2nc(OC(=O)C(C)(C)C)cc2N)cc1 | -8.79 (active)
21 | C=CCNC(=O)c1csc(-c2ccccc2)n1 | -6.07 (active)
22 | O=C(CSc1nc2ccc([N+](=O)[O-])cc2[nH]1)c1ccc(Cl)cc1 | inactive
23 | COc1cccc(-c2cccc(NC(=O)C3CCN(C4CCC4)CC3)c2)c1 | inactive

Row | Structure (SMILES) | B-score
24 | CCCCN(C1CCS(=O)(=O)C1)S(=O)(=O)c1ccc(C(C)C)cc1 (configuration not stated) | inactive
25 | Cc1cc([N+](=O)[O-])ccc1NCc1cccc([N+](=O)[O-])c1 | inactive
26 | COc1cc(/C=C2/SC(=S)N(Cc3ccccc3)C2=O)cc(OC)c1O | -7.51 (active)
27 | O=C(NCCCc1ccccc1)C(=O)c1c[nH]c2ccccc12 | inactive
28 | Cc1cc(Br)ccc1NC(=O)c1cnc(N2CCN(c3ccccn3)CC2)c2ccccc12 | -5.72 (active)
29 | COC(=O)c1cccc(C(=O)N2CCCC(Nc3ccc4c(c3)OCCO4)C2)c1 (configuration not stated) | inactive
30 | O=c1[nH]n2c(=O)c3c([nH]c2c1N=Nc1ccccc1)CCC3 | inactive
31 | Oc1ccccc1C=NC1CCCCC1N=Cc1ccccc1O (configuration not stated) | inactive
32 | Fc1ccccc1COc1ccccc1CNCc1ccncc1 | inactive
33 | Cc1ccc(C(=O)COC(=O)CCN2C(=O)C3C4CCC(C4)C3C2=O)cc1C (configuration not stated) | inactive
34 | COC(=O)COc1ccc(S(=O)(=O)Nc2ccc(NC(C)=O)cc2)cc1 | inactive
35 | Clc1ccc(CSc2nnc3c(n2)[nH]c2ccccc23)cc1 | inactive
36 | Fc1ccccc1Cc1ccc(Cl)nn1 | inactive
37 | COc1cccc(CCNC(=O)COc2cccc3c2OC(C)(C)C3)c1 | -5.36 (active)
38 | COc1ccc(NS(=O)(=O)c2ccc(NC(=O)c3ccc(N(C)S(C)(=O)=O)cc3)cc2)cc1 | inactive
39 | CC1(C)CC(=O)CC2(C1)NCC(c1ccccc1Cl)c1c2[nH]c2ccccc12 (configuration not stated) | inactive
40 | COc1ccccc1C1C(C#N)=C(N)Oc2c1c(-c1ccccc1)nn2-c1ccccc1 (configuration not stated) | inactive
41 | Cc1cc2oc(=O)cc(CN3CCN(S(=O)(=O)c4cccs4)CC3)c2cc1C(C)C | inactive
42 | COCCC(=O)Nc1ccc2c(c1)CN(C(=O)CCOC)CC2 | inactive
43 | O=C(Cn1c(-c2cscn2)nc2ccccc21)Nc1ccc(Cl)cc1 | inactive
44 | CC(Oc1ccccc1F)C(=O)NN (configuration not stated) | inactive
45 | COCCN(Cc1cc2cc3c(cc2nc1Cl)OCO3)C(=O)c1cccc(C)c1 | inactive
46 | CCC(C)c1ccccc1N1CC(C(=O)N2CCN(S(=O)(=O)c3ccc(F)cc3)CC2)CC1=O (configuration not stated) | -7.31 (active)

Row | Structure (SMILES) | B-score
47 | CCOC(=O)CNC(=O)CSc1nc2cccnc2n1CC | -8.3 (active)
48 | Cc1ccc(S(=O)(=O)N2CCN(S(=O)(=O)N3CCOCC3)CC2)cc1 | inactive
49 | COc1ccc(NC(=O)c2sc3nc(C)nc(N4CCN(c5ccccn5)CC4)c3c2C)c(OC)c1 | inactive
50 | CC1CCC2CCCCC2N1C(=O)c1cc([N+](=O)[O-])cc([N+](=O)[O-])c1 (configuration not stated) | inactive
51 | Cc1cc2nc(-c3ccc(NC(=O)c4cccnc4)cc3)oc2cc1C | inactive
52 | COc1ccccc1N(CC(=O)NC1CCCC1)C(=O)C1(C)CC(=O)N=C2C=CC(C)=CN21 (configuration not stated) | inactive
53 | CCOc1ccccc1OCC(=O)Nc1ccccc1C(=O)NC1CC1 | inactive
54 | CCOC(=O)C1=C(O)/C(=C/c2ccc(OCC(=O)Nc3ccc(C)cc3)cc2)N=C1C | inactive
55 | FC(F)(F)c1cccc(-c2cc3ccccc3nc2N2CCCC2)c1 | inactive
56 | CC(=O)c1c(C)[nH]c(=S)c(C#N)c1-c1ccc(F)cc1 | inactive
57 | CCc1cc(=O)oc2cc(C)cc(OC(C)C(=O)O)c12 (configuration not stated) | inactive
58 | CCc1nnc(NC(=O)CSc2nc3c(c(=O)n2-c2ccccc2OC)SCC3)s1 | -5.85 (active)
59 | O=C(Nc1cc(C(F)(F)F)ccc1Cl)c1cc2nc3c(c(C(F)(F)F)n2n1)CCCC3 | inactive
60 | OC(c1ccccc1)c1nccn1Cc1ccccc1 (configuration not stated) | inactive
61 | COc1ccc(S(=O)(=O)n2nc(C)c(S(=O)(=O)N3CCOCC3)c2C)cc1 | inactive
62 | Cc1ccc(SCc2cc(=O)[nH]c(N3CCCCC3)n2)cc1 | inactive
63 | CCOC(=O)Nc1ccc2c(c1)N(C(=O)CN1CCN3CCCC3C1)c1ccccc1CC2 (configuration not stated) | inactive
64 | COc1ccc(N2CC(NS(=O)(=O)c3ccc4ccccc4c3)CC2=O)cc1 (configuration not stated) | inactive
65 | CCn1c(SCC(=O)Nc2ccc(C)cc2)nc2nc3c(cc2c1=O)CCCC3 | inactive
66 | O=C(NCCN1CCOCC1)c1ccc(/C=C2\Sc3ccccc3N(Cc3ccc(F)cc3)C2=O)cc1 | inactive
67 | COc1ccc(S(=O)(=O)N2CCOCC2)c(C)c1C | -6.44 (active)
